In PubChem BioAssay (Tox21):
Results filed as inconclusive are left out. A call without a number means that no potency is given here. Unmarked numbers belong to inactive results. The source made the active and inactive calls. Unless noted, the call rests on the fitted dose curve; in most records, active means well fitted cell-killing curve with a large enough effect in the repeat runs; inconclusive means weak or mixed curves; inactive means flat fitted curve, though single readings scatter.

Assay: qHTS assay to identify small molecule agonists of the progesterone receptor (PR) signaling pathway - cell viability counter screen (AID 1346799; calls by dose curve; further: nearly all actives have a fitted effect of over 45% in size)
Conditions: PR-UAS-bla HEK293T viability, CellTiter-Glo luminescence, 16 h; series mostly up to 92.4 µM
Procedure, shortened: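 HEK293T PR-UAS-bla, 3,000 cells/well, 2% charcoal-stripped FBS; 6 h settle, compound 16 h at 37C/5% CO2; LiveBLAzer 2 h RT, then CellTiter-Glo 30 min RT, luminescence read.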

Compound	Potency	activity change, negative = cytotoxicity
O=Cc1ccc(F)c(Br)c1	inactive	–
CCCCNc1cc(C(=O)O)cc(S(N)(=O)=O)c1Oc1ccccc1	inactive	–
NCCC(O)(P(=O)(O)O)P(=O)(O)O	inactive	–
CC(C)O	inactive	–
CC(C)C[C@H](NC(=O)OCC1c2ccccc2-c2ccccc21)C(=O)O	inactive	–
C1CSCCS1	inactive	–
CC(C)C(=O)OCC(C)(C)C(O)C(C)C (stereo unspecified)	inactive	–
COC(C)CCO (stereo unspecified)	inactive	–
O=C(Cl)c1cccc([N+](=O)[O-])c1	inactive	–
OC[C@H]1O[C@@H](O[C@H]2[C@H](O)[C@@H](O)[C@H](O)O[C@@H]2CO)[C@H](O)[C@@H](O)[C@H]1O	inactive	–
NC(Cc1ccc(F)cc1)C(=O)O (stereo unspecified)	–	1.93% [at 8.39 µM]
O=C1C=CC(=O)O1	inactive	–
CCCCNCCCC	inactive	–
CCC(=O)c1ccc2c(c1)N(CCCN(C)C)c1ccccc1S2	inactive	–
OCCN(CCO)CCN(CCO)CCO	inactive	–
CC1=C2[C@H](/C=C(\C)C(=O)O)CC[C@@H](C)[C@H]2CC1	inactive	–
O=C(O)CN(CCN(CC(=O)O)CC(=O)O)CCN(CC(=O)O)CC(=O)O	–	-4.49% [at 19 µM]
CCN(CC)C(=O)N(CC)CC	inactive	–
COC(=O)/C=C(/C)N	inactive	–

Assay: qHTS assay to identify small molecule antagonists of the TGF-beta/Smad signaling pathway - cell viability counter screen (AID 1346824); further: nearly all actives have a fitted effect of over 50% in size
Conditions: SBE-bla HEK293T viability, CellTiter-Glo luminescence; series mostly up to 76.8 µM
Procedure, shortened: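 SBE-bla HEK 293T cells were plated overnight at 37 C, then given compounds in DMSO plus TGF-beta1 (added as 0.25 ng/mL solution) for 5 hr. After the bla read, CellTiter-Glo was added to the same wells and luminescence read after 30 min at room temperature.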

Compound	outcome	viability change, negative = cytotoxic
CC(=O)O[C@H]1CC[C@@]2(C)C(=CC[C@@H]3[C@@H]2CC[C@]2(C)C(C(C)=O)=CC[C@@H]32)C1	inactive	–
CCCCC(CC)COC(=O)COc1cc(Cl)c(Cl)cc1Cl (stereo unspecified)	inactive	–
Clc1cccc(-c2cc(Cl)cc(Cl)c2)c1	inactive	–
CCCCCCCCCCCCOCCOS(=O)(=O)O	inactive	–
CN(C)CC[C@@H](c1ccc(Cl)cc1)c1ccccn1	inactive	–
CC/C=C\CCOC(=O)C(C)C	inactive	–
O=C1N(c2ccccc2)c2ccccc2C1(Cc1ccncc1)Cc1ccncc1	inactive	–
COc1ccccc1OCC(O)COC(N)=O (stereo unspecified)	inactive	–
CC(=O)N[C@@H](CC(C)C)C(=O)O	inactive	–
C[C@]12CCC(=O)C=C1CC[C@@H]1[C@@H]2CC[C@@]2(C)[C@H]1CC[C@]2(O)C(=O)CO	inactive	–
CCCC1CCC(=O)O1 (stereo unspecified)	inactive	–
CC(C)S	inactive	–
COC(=O)C(C)O (stereo unspecified)	inactive	–
CCOc1ccc(OCC)c(Cl)c1	inactive	–
c1ccc(CN(CC2=NCCN2)c2ccccc2)cc1	inactive	–
Cc1cc2nc(N)sc2cc1C	inactive	–
O=Cc1ccc(F)c(Br)c1	inactive	–
CCCCNc1cc(C(=O)O)cc(S(N)(=O)=O)c1Oc1ccccc1	inactive	–
NCCC(O)(P(=O)(O)O)P(=O)(O)O	inactive	–

Compound	outcome	viability change, negative = cytotoxic
CC(C)O	inactive	–
CC(C)C[C@H](NC(=O)OCC1c2ccccc2-c2ccccc21)C(=O)O	inactive	–
C1CSCCS1	inactive	–
CC(C)C(=O)OCC(C)(C)C(O)C(C)C (stereo unspecified)	inactive	–
COC(C)CCO (stereo unspecified)	inactive	–
O=C(Cl)c1cccc([N+](=O)[O-])c1	inactive	–
OC[C@H]1O[C@@H](O[C@H]2[C@H](O)[C@@H](O)[C@H](O)O[C@@H]2CO)[C@H](O)[C@@H](O)[C@H]1O	inactive	–
NC(Cc1ccc(F)cc1)C(=O)O (stereo unspecified)	–	18.5% [at 6.97 µM]
O=C1C=CC(=O)O1	inactive	–
CCCCNCCCC	inactive	–
NNS(=O)(=O)c1ccc(Oc2ccc(S(=O)(=O)NN)cc2)cc1	inactive	–
CCC(=O)c1ccc2c(c1)N(CCCN(C)C)c1ccccc1S2	inactive	–
OCCN(CCO)CCN(CCO)CCO	inactive	–
CC1=C2[C@H](/C=C(\C)C(=O)O)CC[C@@H](C)[C@H]2CC1	inactive	–
O=C(O)CN(CCN(CC(=O)O)CC(=O)O)CCN(CC(=O)O)CC(=O)O	–	3.31% [at 15.8 µM]
CCN(CC)C(=O)N(CC)CC	inactive	–
COC(=O)/C=C(/C)N	inactive	–
Cc1nc(-c2ccccn2)ncc1C(=O)Nn1cc(C)c2cc(F)ccc21	inactive	–
